Laboratory results reported in PubChem BioAssay AID1259343 (VanderVen Lab, College of Veterinary Medicine, Cornell …, 2017).
Out of some 6,200 compounds screened, about 2,900 (47%) were called active. The set was probably picked from earlier hits. Some of the results follow. Values without a mark were called inactive. Cut-off read from the data, not from the text of the source: active = inhibition above about 50%; inactive = the rest.

Experiment: Mycobacterium tuberculosis growth inhibition, primary screen (AID 1259343)
Conditions: inhibition: at 10 µM, active compounds read high; outcome: 10 uM
In the case of `Fc1ccc(Oc2ccc3c(C4CC4)noc3n2)cc1`, the inhibition is reported as 6.82%. In the case of `COc1ccnc(NC2CCC(c3ccccc3)CC2)n1` (configuration not stated), the inhibition is reported as 68.9% (active). For `COc1cc(C=NN=c2sc3ccccc3n2C)cc(OC)c1O`, the inhibition was 68.8% (active). For `Cc1sc2ncnc(NC3CCCCC3C)c2c1C` (configuration not stated), the inhibition was 84.5% (active). With `Cc1nc(-n2nc(-c3ccco3)cc2NC(=O)COc2ccc(F)cc2)[nH]c(=O)c1C` the inhibition was 100% (active). With `Cc1cc(=O)[nH]c(-n2nc(C3CC3)cc2NC(=O)COc2ccc(Cl)cc2)n1` the inhibition was 100% (active). For `Clc1ccc(-n2ncc3c2CCN(Cc2cc4c(cc2Cl)OCO4)C3)cc1`, the inhibition was 23.9%. In the case of `Cc1ccc(NCc2nsc(N(C)C)n2)c(F)c1`, the inhibition is reported as 51% (active). For `CCc1nc2cc(NC(=O)CC3CCCCC3)ccc2o1`, the inhibition was 89.5% (active). In the case of `O=[N+]([O-])c1cnc(Nc2ccc(O)cc2)c([N+](=O)[O-])c1`, the inhibition is reported as “inactive”. Molecule `COCC(C)C1CCN(C(=O)CC23CC4CC(CC(C4)C2)C3)CC1` (configuration not stated) has an inhibition of -13.6%. In the case of `COc1ccc(-c2nnn(CC(=O)Nc3ccc(C)c(F)c3)n2)cc1OC`, the inhibition is reported as 86.6% (active). With `O=c1[nH]c(=S)[nH]c(O)c1N=Nc1ccc(SC(F)F)cc1` the inhibition was 99.5% (active). Molecule `Nc1ccc(Cl)c(-c2nc3cc(Cl)ccc3o2)c1` has an inhibition of 30%. With `CC(NC(=O)c1ccc([N+](=O)[O-])o1)C12CC3CC(CC(C3)C1)C2` (configuration not stated) the inhibition was 106% (active). Work on `CC(C)c1noc(C(C)Nc2ccc3c(c2)CCO3)n1` (configuration not stated) yielded an inhibition of 1.87%. In the case of `CC(C)CCNC(=O)c1c(O)nc2sccn2c1=O`, the inhibition is reported as 89.6% (active). For `Cc1cccc(-c2ccc(NC(=O)C3CCN(C(=O)c4ccc(F)cc4)CC3)cc2)c1`, the inhibition was 81.5% (active). `Cc1cc(NC(=O)C2(C)CCOCC2)nc(C(C)C)n1` gave an inhibition of -0.19%. `c1ccc2oc(CN3CCC(c4nc5ccccc5s4)CC3)nc2c1` showed an inhibition of -16%. In the case of `Brc1ccc(OCCOc2cccc(-n3cnnn3)c2)cc1`, the inhibition is reported as 69.1% (active). For `Clc1ccc(-c2csc(NCC3CCCO3)n2)c(Cl)c1` (configuration not stated), the inhibition was 77.3% (active). With `Cc1ccc(F)c(OCc2nc(Cc3ccccc3F)no2)c1F` the inhibition was 81.3% (active). Molecule `C=CCn1c(=NC(=O)c2ccc(OC)cc2)sc2cccc(OC)c21` has an inhibition of 39.7%. For `c1ccc2oc(COc3ccc4c(C5CC5)noc4n3)cc2c1`, the inhibition was 81.1% (active). With `O=C(C[P+](c1ccccc1)(c1ccccc1)c1ccccc1)C12CC3CC(CC(C3)C1)C2` the inhibition was 95.7% (active). With `Cc1oc(C)c(C(=O)NC(C)Cc2ccc(Cl)cc2)c1C` (configuration not stated) the inhibition was 42.4%. For `COc1c(F)cc(NS(=O)(=O)N(C)Cc2ccccc2)cc1F`, the inhibition was 31.6%. For `Cc1cc(-c2nc3cccnc3s2)ccc1NS(=O)(=O)c1ccc(F)cc1F`, the inhibition was 74.7% (active). Molecule `CCN(Cc1cccc(C(N)=O)c1)c1ccccc1C` has an inhibition of 27.3%. `CCCc1cc(=O)[nH]c(-n2nc(C)cc2NC(=O)CCc2ccccc2)n1` showed an inhibition of -14.3%. With `O=C1CC(Nc2ccc3c(c2)OCCCO3)C(=O)N1CCc1ccccc1F` (configuration not stated) the inhibition was 53.9% (active). With `N#Cc1nc(-c2ccc(COc3ccc(Cl)cc3)o2)oc1NCC1CCCO1` (configuration not stated) the inhibition was 46.9%. `N#Cc1ccc(NS(=O)(=O)c2ccc(F)c(Cl)c2)nc1` gave an inhibition of 27%. Work on `Fc1cc(NCc2ccccc2)nc(NCc2ccccc2)n1` yielded an inhibition of 13.7%. In the case of `COc1cccc(C(=O)N2CCC(c3nc(-c4ccc(C(F)(F)F)cc4)no3)CC2)c1`, the inhibition is reported as 30.8%. `COc1ccc(N2C(=O)C(c3c(C(C)C)[nH]n(-c4ccc(Cl)cc4)c3=O)=C(N3CCC(C)CC3)C2=O)c(OC)c1` gave an inhibition of 39%. With `COc1ccccc1-c1c(C)[nH]n2c(=O)cc(-c3ccc([N+](=O)[O-])cc3)nc12` the inhibition was 77.8% (active). In the case of `Cn1ccc(NC(=O)c2cc3c(s2)CCC(C(C)(C)C)C3)n1` (configuration not stated), the inhibition is reported as 49.2%. For `CCn1c2ccccc2c2cc(Nc3ccnc(NCCCN4CCOCC4)n3)ccc21`, the inhibition was 53.6% (active). For `O=S(=O)(Cc1ccccc1)c1nnnn1-c1ccccc1`, the inhibition was 101% (active). In the case of `O=S(=O)(Nc1ccc(F)c(F)c1F)c1ccc(Cl)cc1F`, the inhibition is reported as 79.2% (active). For `Cc1ccc(C(=O)NC(C)C23CC4CC(CC(C4)C2)C3)s1` (configuration not stated), the inhibition was 93.3% (active). For `Cc1nnc(Sc2cc(=O)oc3ccccc23)s1`, the inhibition was 99.2% (active). `Cc1nc(CNS(=O)(=O)c2c(C)c(C)c(C)c(C)c2C)cs1` gave an inhibition of 6.48%. In the case of `S=c1nn[nH]n1-c1cccc(Cl)c1`, the inhibition is reported as 10%. Molecule `Cc1ccn2c(=O)nc(SCc3ccc(Br)cc3)nc2c1` has an inhibition of 1.95%. In the case of `CCCCC(CC)CNc1ncnc2sccc12` (configuration not stated), the inhibition is reported as 59.1% (active). Work on `Cc1nn2c(NCCN3CCOCC3)cc(-c3ccccc3)nc2c1-c1ccccc1` yielded an inhibition of 48.5%. For `COCCCNc1nccc2[nH]c(-c3cccc(C(C)C)c3)nc12`, the inhibition was 78.4% (active). `O=C(Nc1nccs1)c1ccc(COc2ccc(F)cc2)o1` gave an inhibition of 29.5%. Molecule `CCCCNC(=O)c1c(O)nc2sccn2c1=O` has an inhibition of 33.8%. Work on `COc1ccc(C23CC4CC(CC(C(=O)O)(C4)C2)C3)c(F)c1` yielded an inhibition of 21.2%. For `Cc1cccc(-c2ccc(NC(=O)C3CCN(C(=O)c4cnsn4)CC3)cc2)c1`, the inhibition was 91.7% (active). `Cc1ccc(OCCCn2cnc3ccccc32)cc1` showed an inhibition of 36%. With `Cc1ccc(CN(C)C(=O)COc2ccc(O)cc2)o1` the inhibition was 80.2% (active). `Cc1ccccc1Cn1nc(-c2ccccc2)ccc1=O` showed an inhibition of -7.28%. Work on `Oc1cccc2c(NC(=S)NC3CC4CCC3C4)cccc12` (configuration not stated) yielded an inhibition of 23.4%. In the case of `Cc1cn(Cc2csc(C(C)C)n2)cc1C#N`, the inhibition is reported as 1.23%. In the case of `CC(=O)O[C@H]1C[C@@]2(C)[C@@H](C[C@@H](O)[C@H]3[C@@]4(C)CC[C@@H](O)[C@@H](C)C4CC[C@@]32C)/C1=C(\CCC=C(C)C)C(=O)O` (some centres not stated), the inhibition is reported as 69.4% (active). For `Cc1cc(C)n(-c2nc3c(c(=O)n2CC(=O)NC2CCCC2)CCCC3)n1`, the inhibition was 88.4% (active). Molecule `CN(CC(=O)c1cccc(Br)c1)C1CCCCC1` has an inhibition of 13.2%. `COc1cc(C(=O)NS(=O)(=O)c2ccc(C#N)cc2)ccc1C` showed an inhibition of 21.9%. With `Cc1cc(=O)[nH]c(-n2nc(C3CC3)cc2NC(=O)c2ccc(F)cc2)n1` the inhibition was 99.8% (active). For `O=S(=O)(NCc1ncc(-c2ccccc2)o1)N1CCCCCC1`, the inhibition was 58.4% (active). In the case of `O=C(c1ccco1)N1CCC(Cc2ccc(F)cc2)CC1`, the inhibition is reported as 86.8% (active). `Cc1ccnc(N2CCN(c3ncnc4scc(-c5ccc(F)cc5)c34)CC2)c1` gave an inhibition of 3.93%. With `O=C(NCc1ccc(OC(F)F)cc1)c1cnccn1` the inhibition was 85.3% (active). `Fc1ccc(-c2cnc(CSc3nnnn3C3CC3)o2)cc1` showed an inhibition of 8.58%. In the case of `CC1CCc2[nH]c3c(C(=O)NCC4CN(C)CCO4)cccc3c2C1` (configuration not stated), the inhibition is reported as 39.4%. In the case of `N#CC(=Cc1ccc(O)cc1)c1ccc([N+](=O)[O-])cc1`, the inhibition is reported as 27.9%. With `Cc1cc(=O)[nH]c(-n2nc(C3CC3)cc2NC(=O)c2ccccc2F)n1` the inhibition was 101% (active). For `Fc1ccccc1-c1cnnc(NCCc2cccc(Cl)c2)n1`, the inhibition was 37.3%. `O=C(Nc1ccc(-c2cscn2)cc1)C1CCCN(C(=O)Cc2ccccc2F)C1` (configuration not stated) gave an inhibition of 33.2%. In the case of `CN(C)CC/C=C1\c2ccccc2Sc2ccc(Cl)cc21`, the inhibition is reported as 90.1% (active). `CCOc1ccc(OCCCOc2ccc([N+](=O)[O-])cc2)cc1` showed an inhibition of 23%. For `CC1=C(C#N)C(C(F)(F)F)(C(F)(F)F)N=C(C2CCCCC2)N1`, the inhibition was 11.3%. In the case of `Cc1nc(C(C)C)sc1C(=O)Nc1nc2ccccc2[nH]1`, the inhibition is reported as 100% (active). With `O=C(C(Br)=CNc1ccc(Cl)c(Cl)c1)C(F)(F)F` the inhibition was 87% (active). Molecule `O=C1c2ccccc2S(=O)(=O)N1Cc1ccccc1Oc1ccccc1` has an inhibition of 8.36%. For `Cc1cc(CN2CCN(c3c(Br)cnc4nc(-c5ccc(N6CCN(C)CC6)cc5)[nH]c34)CC2)no1`, the inhibition was 23.4%. `CC(NCc1cc(=O)n2cc(Br)ccc2n1)c1cc(F)c(Cl)cc1Cl` (configuration not stated) showed an inhibition of 27.6%. With `CCn1cc(CNC(=O)CCc2nnc(CCC3CCCCC3)o2)cn1` the inhibition was 76.4% (active). With `CCOc1ccc(-n2ccnc(NCc3cccs3)c2=O)cc1` the inhibition was 71.3% (active). In the case of `O=C(NS(=O)(=O)c1ccc(Cl)s1)c1sc2cc(Cl)ccc2c1Cl`, the inhibition is reported as 77.9% (active). With `O=C(NCc1ccc(F)cc1)c1c(O)nc2sccn2c1=O` the inhibition was 59.5% (active). In the case of `COc1cccc2c1OCCCN(Cc1nc(-c3ccc(C(F)(F)F)cc3)oc1C)C2`, the inhibition is reported as 23.4%. In the case of `O=C(O)CC[N+](=O)[O-]`, the inhibition is reported as 98.6% (active). For `Clc1ccc(Cl)c(SCCSc2ncn[nH]2)c1`, the inhibition was 23.3%. With `Cc1cnc(NC(=O)C2=C(O)c3ccccc3S(=O)(=O)N2C)s1` the inhibition was 34.9%. In the case of `CS(=O)(=O)c1nnnn1-c1ccccc1Cl`, the inhibition is reported as 95.7% (active). In the case of `O=C(CSc1nncs1)Nc1ccc2oc3ccccc3c2c1`, the inhibition is reported as 92.2% (active). For `CC(=NNC(N)=S)C(C)=NNC(N)=S`, the inhibition was 54.6% (active). With `Cc1cccc(C(=O)NCCn2ncccc2=O)c1` the inhibition was 97.8% (active). Work on `C=CCN(CC(O)COc1ccccc1)CC1CC(c2ccccc2)=NO1` (configuration not stated) yielded an inhibition of 20.8%. Molecule `O=C1/C(=C/c2cccs2)C(c2cccs2)Oc2ccccc21` (configuration not stated) has an inhibition of 33%. In the case of `c1ccc(COc2ccc3c(C4CC4)noc3n2)cc1`, the inhibition is reported as 76.3% (active). In the case of `C=CCn1nnc(NC(=O)c2ccc(OCC(C)C)cc2)n1`, the inhibition is reported as 30.5%. For `Oc1cccc2ccc(/C=C/c3ccccc3OC(F)F)nc12`, the inhibition was 100% (active). Molecule `S=C(NCC1CCCO1)N1CCc2ccccc2C1` (configuration not stated) has an inhibition of 19.9%. In the case of `COc1ccccc1OCCCOc1ccc(F)cc1`, the inhibition is reported as 35.7%. Molecule `Cc1cc(Br)c2c(c1)C1(OCCO1)C(=O)N2` has an inhibition of -4.59%.
